# Hits are enriched below; roughly 3.5% of the tested compounds scored in any of these assays.
# GPR151 activ = human GPR151 activation. 650,000 tested, 1% active. activation, % at 11.2 µM. PathHunter beta-arrestin GPR151 cells, luminescence; in the data active = activation above about 4.9%;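 note: 0% = median of compound wells and 100% = cells with positive control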
# TEAD-YAP inh = TEAD-YAP interaction inhibition | HEK-TIYL cells, TEAD-Gal4/YAP UAS-luciferase luminescence | inhibition, % at 9.12 µM | 640,000 tested, 1.4% active | AID 1259422; in the data active = inhibition above about 32%;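 note: 0% = median of test compound wells and 100% = reference inhibitor wells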
# FBW7 activator = human FBW7 E3 ligase activation, primary screen; Q969H0; AlphaScreen FBW7–phospho-cyclin E peptide binding, activator screen; normalized activity (activation), % at 26.1 µM; 650,000 tested, 0.13% active; AID 1259310; in the data active = normalized activity above about 1.9%;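 note: purified mutant Fbw7 with reduced substrate affinity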
# MITF primary = inhibitors of human MITF. O75030. AlphaScreen MITF homodimerization, bead proximity signal. inhibition, % at 2.6 µM. 650,000 tested, 0.91% active. AID 1259374; in the data active = inhibition above about 50%;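 note: 0% = vehicle wells with protein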
# GPR151 conf act = confirmation of human GPR151 activators; GPR151 PathHunter beta-arrestin cells, luminescence, 90 min; % of EA-reagent control over plate median; shares compounds with GPR151 activ; 6,700 tested, under 10 active; activation, % at 11.2 µM;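 active = mean percent activation across replicates above the confirmation screen cutoff of 4.91%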
# GPR119 ag = activates human GPR119 in a GPR151 counter-screen; AID 1508611; shares compounds with GPR151 activ; 6,700 tested, 0.3% active; GPR119 PathHunter beta-arrestin cells, luminescence, 90 min; 0 = compound-well median, 100 = enzyme-acceptor control; activation, % at 11.2 µM;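 active = mean percent activation in the counterscreen above 29.09%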;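 note: counterscreen on off-target GPR119 to flag nonselective hits from the GPR151 activator screen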
# Target sequence (Q8TDV5 whole entry, looked up): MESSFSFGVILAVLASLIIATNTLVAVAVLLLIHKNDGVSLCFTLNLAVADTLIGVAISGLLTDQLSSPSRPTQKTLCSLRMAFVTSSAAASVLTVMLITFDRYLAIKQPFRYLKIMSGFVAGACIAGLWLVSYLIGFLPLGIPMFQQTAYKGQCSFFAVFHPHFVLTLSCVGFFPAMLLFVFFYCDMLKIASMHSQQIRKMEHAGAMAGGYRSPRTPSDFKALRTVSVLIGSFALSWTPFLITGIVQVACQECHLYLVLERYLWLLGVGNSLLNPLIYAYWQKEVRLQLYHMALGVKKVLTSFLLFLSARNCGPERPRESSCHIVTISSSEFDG
# Starred values were filed as active, the others as inactive; nt = not tested or not shown; ! = not confirmed by another sample.
SMILES,GPR151 activ,TEAD-YAP inh,FBW7 activator,MITF primary,GPR151 conf act,GPR119 ag
Cc1ccc(C(=O)NN=C2CCC(C)CC2)cc1 (stereo unspecified),8.1*,-17,0,10,2,-9
Cc1ccc2c(c1)NC(=O)C(Cl)(C(F)(F)F)O2 (stereo unspecified),3,-7,0,-12,nt,nt
CCOC(=O)C1(CCc2ccccc2)CCN(C(=O)CSc2ncccn2)CC1,5.6*,-7,0,5,1,-3
O=C(Nc1ccccc1)c1ccnc(Nc2ccc(N3CCOCC3)cc2)c1,0,-7,0,7,nt,nt
Cc1ccsc1CCNc1c(-c2ccccc2)c(=O)c1=O,5.2*,9,0,12,1,10
Nc1ccc2cc3c(nc2n1)CCN(Cc1ccccc1OC(F)F)C3,3,3,0,8,nt,nt
CCOc1ccccc1N(C)S(=O)(=O)c1ccc2[nH]cc(C(=O)N(CC)CC)c(=O)c2c1,5.9*,6,0,-9,0,8
CCCSc1nnc2c(n1)OC(c1ccccc1OCC(=O)OCC)Nc1ccccc1-2 (stereo unspecified),3,-17,0,6,nt,nt
CCOc1ccc(NC(=O)Nc2cccc(OC)c2)c([N+](=O)[O-])c1,10*,-13,0,1,0,0
Cc1nnc(SCCCn2c(N3CCOCC3)nc3c2c(=O)[nH]c(=O)n3C)s1,6.9*,-17,0,-8,0,1
CNC(=O)CC1C(=O)N(c2cccc(C(F)(F)F)c2)C(=S)N1CCc1ccc(OC)c(OC)c1 (stereo unspecified),8.6*,-9,0,1,0,9
Cc1ccc(CN2CCN3C(=O)[C@@H](CC(C)C)NC(=O)[C@H]3C2)cc1F,-1,-2,0,-14,nt,nt
O=C(Nc1cccc(NCc2ccc3c(c2)OCO3)c1)c1ccccc1Cl,0,10,0,4,nt,nt
O=C(O)Cc1ccc(NC(=O)c2ccccc2-c2ccccc2C(=O)O)cc1,6.6*,7,0,7,-1,-11
O=C1CC(NCCCc2ccccc2)C(=O)N1c1ccc(Br)cc1 (stereo unspecified),11*,-1,0,-1,-1,-4
O=C1OC(c2ccccc2)=N/C1=C\c1ccc(-c2cccc([N+](=O)[O-])c2)o1,-1,-1,0,1,nt,nt
S=c1[nH]nc(-c2ccc(Cl)cc2)n1-c1ccccc1,-2,15,0,12,nt,nt
O=C(CN1C(=O)S/C(=C/c2ccc(Cl)cc2)C1=O)Nc1ccc(O)cc1,0,-3,0,-4,nt,nt
O=C(CN1C(=O)C2(SCC(=O)N2c2ccc(F)c(F)c2)c2ccccc21)NCCc1ccccc1 (stereo unspecified),5.4*,-1,0,7,0,-7
c1ccc(Nc2nc(Nc3ccncn3)nc3c2ncn3-c2ccsc2)cc1,3,-61,0,1,nt,nt
COc1ccccc1/C=C(/NC(=O)c1cccc(C)c1)C(=O)NCCc1c[nH]c2ccccc12,-1,3,0,11,nt,nt
O=S(=O)(c1ccccc1)N1N=C(c2ccccc2)CC1c1ccco1 (stereo unspecified),5.4*,20,0,10,0,-2
COc1ccc2c(c1)COC1(CCN(C(=O)Nc3ccccc3F)CC1)O2,7.7*,-21,1,1,1,-2
O=C(c1cc(COc2ccc3ncccc3c2)on1)N1CCC(O)CC1,0,3,0,7,nt,nt
O=C(Nc1nnc(SCc2cccc(F)c2)s1)C1CC1,12*,-4,0,11,1,4
SMILES,GPR151 activ,TEAD-YAP inh,FBW7 activator,MITF primary,GPR151 conf act,GPR119 ag
C/C(CCc1ccccc1)=N/Nc1ccc([N+](=O)[O-])cc1,8.0*,1,0,8,0,-5
O=C(CSc1nc2[nH]ncc2c(=O)n1-c1ccc(Cl)cc1)NCc1cccs1,0,13,0,14,nt,nt
O=C(NCc1ccccc1)C1(c2ccccc2)CCN(S(=O)(=O)c2ccccc2)CC1,5.6*,5,0,-8,0,-12
NC(=O)c1ccc(NC(=O)c2ccc3ccccc3c2)cc1,1,-77,1,23,nt,nt
CCS(=O)(=O)N1CCc2ccc(NS(=O)(=O)C(C)C)cc2C1,-1,-2,0,-4,nt,nt
CCN(CC)C(=O)C1CCCN(c2nc(NCc3cccnc3)c3ncn(-c4ccsc4)c3n2)C1 (stereo unspecified),6.6*,37*,0,-4,1,-1
CC(=O)N1CN(Cc2ccccc2)Cc2c1sc1c2CCCC1,5.5*,-8,0,1,0,-3
CCc1cccc(NC(=O)c2sccc2S(=O)(=O)N(C)c2ccc(C)cc2)c1,6.0*,-5,0,-2,0,-7
COc1ccc(/C=C2\SC(=O)N(CC(=O)Nc3ccc(C)cc3)C2=O)cc1OC,-1,0,1,12,nt,nt
CCOc1ccccc1C1NC(=O)N(C)C(C)=C1C(=O)OC (stereo unspecified),6.0*,2,0,5,0,8
CCOc1cc(/C=C/c2[nH]c(=O)[nH]c(=O)c2[N+](=O)[O-])ccc1O,6.5*,1,0,3,0,-5
CCc1cc2c(=O)c(-c3ccc4c(c3)OCCO4)coc2cc1OC(C)C(=O)OC (stereo unspecified),6.8*,4,1,4,3,-1
COC(=O)c1cc(OC)c(OC)cc1NC(=O)c1cc(Cl)ccc1Cl,6.3*,-8,0,-2,1,2
C[n+]1c(-c2ccccc2)cn2ncsc21,-1,4,0,8,nt,nt
COc1ccc2c(c1)CC(c1nc3ncc(-c4ccnc(N)n4)cc3[nH]1)CO2 (stereo unspecified),-1,22,0,18,nt,nt
CCN(CC)c1nc(Nc2ccc(N3CCOCC3)cc2)nc(Nc2cc(OC)c(OC)c(OC)c2)n1,9.3*!,-2,0,8,0,5
CC(=O)Nc1cc(C(=O)Nc2cccc(C(F)(F)F)c2)ccc1C,0,-6,0,7,nt,nt
Cn1ccnc1SCc1cc(=O)c(OC(=O)c2ccccc2[N+](=O)[O-])co1,5.8*,6,0,12,0,0
O=C(NCCO)c1cccc(-c2ccc3c(-c4ccccc4)[nH]nc3n2)c1,-2,3,0,-15,nt,nt
C[C@H](c1ccccc1)n1c(=O)[nH]c2ncc(-c3ccc(C(=O)N4CCN(C)CC4)cc3)nc21,-2,5,0,1,nt,nt
OCc1ccccc1OCc1cccc2ccccc12,5.3*,-16,0,6,0,8
Cc1cc(Br)ccc1S(=O)(=O)n1ccnc1,1,-12,0,1,nt,nt
CC1=C(C(=O)OCc2ccccc2)C(c2ccc(Cl)c(Cl)c2)NC(=O)N1 (stereo unspecified),2,1,0,-4,nt,nt
COc1cc(C2C(C(=O)OC3CCCC3)=C(C)NC3=C2C(=O)CC(c2ccc(Cl)cc2)C3)ccc1OC(C)=O (stereo unspecified),5.5*,5,0,5,0,0
Cc1ccc(SCC(=O)Nc2cccc(F)c2)cc1,6.4*,-57,0,-10,-1,-6
CCc1ccccc1NC(=O)CCCN1C(=S)NC(C)(C)CC1C (stereo unspecified),0,5,0,-3,nt,nt

# From PubChem BioAssay
